The source made the active and inactive calls.
Legend:
[1] = tested on: Plasmodium falciparum Sir2 (PF13_0152, Sir2A); test: Plasmodium falciparum Sir2A binding compounds – biochemical, small-molecule microarray, 635 nm fluorescence, primary screen (AID 1098); settings: fluorescence 635 nm, higher = more signal;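 also: score merges spot fluorescence intensity with its signal-to-noise ratio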
[2] = probe aDKK1 binding to arrayed compounds – biochemical, biotinylated probe, 635/667 nm fluorescence, primary screen (AID 1099); settings: small-molecule microarray, higher = more signal;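 also: score merges 667nm spot fluorescence with signal to noise across triplicate slides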
[3] = probe aCHRDL2 binding to arrayed compounds – biochemical, biotinylated probe, 635/667 nm fluorescence, primary screen (AID 1100); settings: small-molecule microarray, higher = more signal
[4] = change in splice reporter luminescence, either direction, cell-based, HEK293, spliceosome inhibition project, primary screen (AID 1101); settings: HEK293 splicing luciferase reporter, 24 h, higher = more signal, called active from +8 up or from −8 down;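 also: HEK293 cells carrying a splicing-competent luciferase reporter gene; test concentration not given here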
[5] = biological target: Fibroblast growth factor 10 (Homo sapiens) (UniProt O15520); test: compounds binding fibroblast growth factor 10 – biochemical, small-molecule microarray, 635 nm fluorescence, primary screen (AID 1102); settings: FGF10 binding, fluorescence 635 nm, higher = more signal
[6] = tested on: glycogen synthase kinase-3 (GSK3A per assay name; protocol says GSK3B); test: compounds binding glycogen synthase kinase-3 – biochemical, small-molecule microarray, 635 nm fluorescence, GSK3A, primary screen (AID 1103); settings: fluorescence 635 nm, higher = more signal; also: the record names both GSK3A and GSK3B
[7] = biological target: Epidermal growth factor receptor (Homo sapiens) (UniProt P00533); test: compounds binding epidermal growth factor receptor – biochemical, small-molecule microarray, 635 nm fluorescence, primary screen (AID 1104); settings: EGFR binding, higher = more signal;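 also: score merges 667 nm emission intensity with spot signal to noise over triplicate slides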
[8] = biological target: Follistatin-related protein 3 (Homo sapiens) (UniProt O95633); test: compounds binding follistatin-related protein 3 – biochemical, small-molecule microarray, 635 nm fluorescence, primary screen (AID 1105); settings: FSTL3 binding, higher = more signal;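 also: score merges emission near 667 nm and signal to noise per printed spot across three slides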
[9] = biological target: Dickkopf-related protein 1 (Homo sapiens) (UniProt O94907); test: small molecules binding DKK1 protein – biochemical, small-molecule microarray, 635 nm fluorescence scan, primary screen (AID 1106); settings: higher = more signal;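 also: score merges emission near 667 nm with signal to noise over three replicate slides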
[10] = tested on: Inhibin beta A chain (activin A); test: small molecules binding activin A – biochemical, small-molecule microarray, 635 nm fluorescence scan, primary screen (AID 1107); settings: INHBA, higher = more signal;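 also: mouse activin A protein probed at 4.33 µg/mL on printed slides; score merges bound-protein fluorescence near 667 nm with spot signal-to-noise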
[11] = tested on: Human papillomavirus type 1a protein E7 (residues 44-93); test: small molecules binding HPV E7 44-93 – biochemical, small-molecule microarray, residues 44-93, 635 nm fluorescence, primary screen (AID 1108); settings: fluorescence 635 nm, higher = more signal;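 also: E7 fragment applied at 1 µg/mL in TBST for 1 h at 4 C; score combines spot fluorescence with its signal to noise ratio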
[12] = hepatitis C replication reporter changes, two-sided – Huh7 cells, luciferase reporter, HCV replication inhibitor project, primary screen (AID 1109); settings: Huh7 HCV replicon luciferase reporter, 48 h; higher = more signal;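 also: huh7 hepatoma cells harbouring a luciferase neomycin HCV replicon reporter; luciferase luminescence as measure of HCV replicon replication; test concentration not given here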
[13] = biological target: Left-right determination factor 2 (Homo sapiens) (UniProt O00292); test: small molecules binding LEFTY2 protein – biochemical, small-molecule microarray, 635 nm fluorescence scan, primary screen (AID 1110); settings: higher = more signal
[14] = biological target: Calmodulin-1 (Homo sapiens) (UniProt P0DP23); test: small molecules binding calmodulin-1 with EGTA – biochemical, small-molecule microarray, Cy5-labelled CALM1, profiling panel (AID 1111); settings: Cy5-CALM1 binding fluorescence, higher = more signal;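 also: labelled calmodulin applied in Tris saline Tween buffer holding calcium plus EGTA and DTT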
[15] = biological target: Calmodulin-1 (Homo sapiens) (UniProt P0DP23); test: small molecules binding Ca-loaded calmodulin-1 – biochemical, small-molecule microarray, Cy5-labelled CALM1, plus calcium, artefact control for SMM control-protein annotation, profiling panel (AID 1112); settings: Cy5-CALM1 binding fluorescence, higher = more signal;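 also: score merges spot fluorescence with signal to noise from triplicate slides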
[16] = probe aWnt5a binding to arrayed compounds – biochemical, biotinylated probe, 635/667 nm fluorescence, primary screen (AID 1113); settings: small-molecule microarray, higher = more signal;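 also: score merges 667 nm fluorescence intensity with signal-to-noise per printed feature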
[17] = probe aShh binding to arrayed compounds – biochemical, biotinylated probe, 635/667 nm fluorescence, primary screen (AID 1114); settings: small-molecule microarray, higher = more signal;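 also: probe is biotin-labelled aShh protein from a stem cell growth factor screen; measures binding of labelled protein to compounds printed on the slide; score merges feature fluorescence at 667 nm with signal-to-noise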
[18] = probe aNog binding to arrayed compounds – biochemical, biotinylated probe, 635/667 nm fluorescence, primary screen (AID 1115); settings: small-molecule microarray, higher = more signal;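 also: probe is biotinylated aNog protein used at 0.15 µg/mL for 1 h at 4 C; z-score combines 667 nm fluorescence of each spot with its signal to noise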
[19] = biological target: Torsin-1A-interacting protein 1 (Homo sapiens) (UniProt Q5JTV8); test: compound microarray binding of lysate hLAP1 – cell lysate, small-molecule microarray, COS7 lysate, 635/667 nm fluorescence, primary screen (AID 1116); settings: 635 nm fluorescence, higher = more signal
[20] = biological target: Alpha-bungarotoxin (Bungarus multicinctus) (UniProt P60615); test: compounds binding labelled alpha-BTX control protein – biochemical, small-molecule microarray, Alexa647 label, 635/667 nm fluorescence, artefact control for SMM control protein annotation, profiling panel (AID 1117); settings: alpha-BTX-A647 binding fluorescence, higher = more signal
Sequence of Alpha-bungarotoxin (Bungarus multicinctus) (P60615 whole entry, looked up): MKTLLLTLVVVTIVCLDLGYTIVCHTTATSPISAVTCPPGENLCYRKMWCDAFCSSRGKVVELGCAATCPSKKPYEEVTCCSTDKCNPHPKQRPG

Sequence of Left-right determination factor 2 (Homo sapiens) (O00292 whole entry, looked up): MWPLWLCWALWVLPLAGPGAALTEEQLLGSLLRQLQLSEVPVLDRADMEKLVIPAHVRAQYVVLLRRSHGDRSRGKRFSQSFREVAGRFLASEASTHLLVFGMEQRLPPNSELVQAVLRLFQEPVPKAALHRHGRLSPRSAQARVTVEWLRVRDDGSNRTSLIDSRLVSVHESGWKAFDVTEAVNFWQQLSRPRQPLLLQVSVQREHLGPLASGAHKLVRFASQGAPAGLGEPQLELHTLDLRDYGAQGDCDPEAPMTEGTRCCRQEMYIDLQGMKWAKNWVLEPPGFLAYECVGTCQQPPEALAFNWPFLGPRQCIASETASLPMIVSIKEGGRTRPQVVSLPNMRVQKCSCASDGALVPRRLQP
Sequence of Dickkopf-related protein 1 (Homo sapiens) (O94907 whole entry, looked up): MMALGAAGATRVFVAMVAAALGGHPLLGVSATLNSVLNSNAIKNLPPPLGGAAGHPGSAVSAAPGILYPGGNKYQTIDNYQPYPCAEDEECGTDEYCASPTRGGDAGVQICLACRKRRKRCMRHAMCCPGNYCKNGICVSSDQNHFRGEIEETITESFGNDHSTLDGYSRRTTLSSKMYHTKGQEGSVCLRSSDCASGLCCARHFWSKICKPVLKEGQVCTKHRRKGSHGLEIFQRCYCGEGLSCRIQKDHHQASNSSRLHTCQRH
Sequence of Fibroblast growth factor 10 (Homo sapiens) (O15520 whole entry, looked up): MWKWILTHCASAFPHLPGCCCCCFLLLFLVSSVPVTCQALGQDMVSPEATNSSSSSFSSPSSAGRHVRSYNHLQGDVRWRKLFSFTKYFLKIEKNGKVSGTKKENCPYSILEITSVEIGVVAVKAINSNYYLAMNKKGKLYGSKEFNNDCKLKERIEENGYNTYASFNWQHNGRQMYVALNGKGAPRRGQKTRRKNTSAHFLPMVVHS
Sequence of Torsin-1A-interacting protein 1 (Homo sapiens) (Q5JTV8 whole entry, looked up): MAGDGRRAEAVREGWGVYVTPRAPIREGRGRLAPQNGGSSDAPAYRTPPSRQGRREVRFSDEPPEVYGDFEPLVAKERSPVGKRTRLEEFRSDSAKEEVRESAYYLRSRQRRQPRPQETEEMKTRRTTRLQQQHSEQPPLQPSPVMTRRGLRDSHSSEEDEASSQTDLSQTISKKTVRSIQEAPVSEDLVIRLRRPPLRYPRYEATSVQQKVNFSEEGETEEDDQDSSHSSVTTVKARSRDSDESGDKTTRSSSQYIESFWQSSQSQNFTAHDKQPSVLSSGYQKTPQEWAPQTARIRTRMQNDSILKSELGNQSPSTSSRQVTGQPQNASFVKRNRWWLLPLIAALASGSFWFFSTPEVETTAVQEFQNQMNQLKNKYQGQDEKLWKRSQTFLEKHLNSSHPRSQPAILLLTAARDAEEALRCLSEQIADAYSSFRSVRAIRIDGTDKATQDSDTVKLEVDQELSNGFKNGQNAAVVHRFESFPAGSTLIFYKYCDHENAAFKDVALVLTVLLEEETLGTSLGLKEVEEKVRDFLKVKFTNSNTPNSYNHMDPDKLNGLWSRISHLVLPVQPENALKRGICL
Sequence of Epidermal growth factor receptor (Homo sapiens) (P00533 whole entry, looked up): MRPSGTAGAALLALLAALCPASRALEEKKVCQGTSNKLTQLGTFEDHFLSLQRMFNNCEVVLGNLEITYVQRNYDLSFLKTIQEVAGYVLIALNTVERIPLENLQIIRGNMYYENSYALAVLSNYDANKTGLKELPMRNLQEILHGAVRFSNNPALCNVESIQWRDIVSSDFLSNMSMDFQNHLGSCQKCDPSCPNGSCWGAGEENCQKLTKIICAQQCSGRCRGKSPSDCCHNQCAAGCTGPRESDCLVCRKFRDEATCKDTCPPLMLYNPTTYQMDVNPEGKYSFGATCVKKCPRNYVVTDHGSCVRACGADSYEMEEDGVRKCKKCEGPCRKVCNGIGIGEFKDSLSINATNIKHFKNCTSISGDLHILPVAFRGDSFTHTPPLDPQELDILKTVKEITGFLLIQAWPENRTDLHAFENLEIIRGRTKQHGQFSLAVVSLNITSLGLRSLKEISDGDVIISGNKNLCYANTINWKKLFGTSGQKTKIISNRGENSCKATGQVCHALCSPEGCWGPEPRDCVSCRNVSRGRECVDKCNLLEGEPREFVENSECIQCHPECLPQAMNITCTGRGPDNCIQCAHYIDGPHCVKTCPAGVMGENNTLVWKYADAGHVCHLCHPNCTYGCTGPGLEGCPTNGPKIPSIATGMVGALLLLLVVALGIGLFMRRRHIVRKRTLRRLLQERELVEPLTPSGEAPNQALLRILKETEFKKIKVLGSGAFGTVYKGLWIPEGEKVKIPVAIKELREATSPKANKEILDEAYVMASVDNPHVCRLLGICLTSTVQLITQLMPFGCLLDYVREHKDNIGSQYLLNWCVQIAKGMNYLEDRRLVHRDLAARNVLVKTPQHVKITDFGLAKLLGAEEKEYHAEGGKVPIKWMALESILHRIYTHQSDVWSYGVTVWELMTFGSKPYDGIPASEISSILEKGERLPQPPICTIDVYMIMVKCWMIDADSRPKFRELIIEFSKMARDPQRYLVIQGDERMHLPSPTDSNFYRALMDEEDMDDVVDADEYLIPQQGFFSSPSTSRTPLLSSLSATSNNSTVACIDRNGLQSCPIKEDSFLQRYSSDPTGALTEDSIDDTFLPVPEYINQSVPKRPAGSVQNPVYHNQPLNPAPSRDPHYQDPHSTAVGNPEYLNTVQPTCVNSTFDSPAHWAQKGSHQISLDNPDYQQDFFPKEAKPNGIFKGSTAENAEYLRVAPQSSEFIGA
Sequence of Follistatin-related protein 3 (Homo sapiens) (O95633 whole entry, looked up): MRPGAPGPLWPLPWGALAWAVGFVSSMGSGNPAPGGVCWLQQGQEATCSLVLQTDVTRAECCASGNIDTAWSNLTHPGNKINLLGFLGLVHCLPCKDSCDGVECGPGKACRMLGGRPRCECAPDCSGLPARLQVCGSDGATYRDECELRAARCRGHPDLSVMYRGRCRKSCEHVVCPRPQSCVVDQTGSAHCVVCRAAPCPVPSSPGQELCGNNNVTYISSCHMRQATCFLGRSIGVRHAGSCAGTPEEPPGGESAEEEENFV

SMILES	composite z-score [1]	composite z-score [2]	composite z-score [3]	z-score [4]	composite z-score [5]	composite z-score [6]	composite z-score [7]	composite z-score [8]	composite z-score [9]	composite z-score [10]	composite z-score [11]	z-score [12]	composite z-score [13]	composite z-score [14]	composite z-score [15]	composite z-score [16]	composite z-score [17]	composite z-score [18]	composite z-score [19]	composite z-score [20]
O=C/C=C/c1ccccc1Cl	1.67	0.265	0.405	0.0402 (inactive)	0.0974	-0.71	-0.336	-0.62	-0.485	0.325	-1.36	1.03	-0.524	0.387	0.618	-0.0499	-0.0626	0.0811	-0.335	1.76
COc1ccc([Si](C)(C)[C@@H]2[C@@H](CCO)O[C@]3(C(=O)N(Cc4ccc(NC(=O)[C@H](C)O)cc4)c4ccccc43)[C@H]2C)cc1	1.3	0.305	0.161	-4.19 (inactive)	0.245	0.993	0.226	0.335	0.0302	0.316	1.39	-5.23	0.0969	0.805	-0.0051	-0.12	-0.0626	0.0169	0.694	0.94
O=C1C[C@@](C(=O)NCCN2CCOCC2)(c2ccc([N+](=O)[O-])cc2)[C@@H](c2ccc(CO)cc2)N1C1CCCCC1	1.2	0.653	1.02	0.281 (inactive)	0.798	1.02	0.789	0.662	-0.0544	0.64	1.39	-0.867	1.06	0.502	-0.142	0.0621	0.171	0.924	1.6	0.571
COc1ccc(CCNC(=O)[C@@]2(c3ccc([N+](=O)[O-])cc3)CC(=O)N(C(C)C)[C@@H]2c2ccc(CO)cc2)cc1	1.25	0.716	1.24	-0.58 (inactive)	-0.787	-0.767	-1.57	-1.67	-1.43	-0.445	0.0008	-0.309	-1.6	-0.63	-0.0462	-0.129	0.0557	0.132	0.228	-0.631
Cc1ccc(N2C(=O)c3ccccc3[C@](C)(C(=O)O)[C@@H]2c2ccc(CO)cc2)nc1	-0.445	-0.322	0.365	0.763 (inactive)	-0.883	-1.45	-2.18	-1.21	-0.967	-0.292	-2.5	0.0767	-1.64	0.202	0.823	-0.304	0.608	-0.459	-0.415	-0.666
O=C(NCC(O)CO)[C@]1(Cc2ccccc2)N=C(c2ccc(OCCCO)cc2)O[C@@H]1c1ccccc1 (stereo not given in full)	1.51	1	0.955	-1.47 (inactive)	-0.23	-0.0255	-1.25	-0.376	-0.197	0.148	0.679	-0.378	-1.48	2.61	1.31	0.225	-0.0642	1.68	2.64	2.27
C=CCC(OC(C)=O)[C@@H]1[C@@H](N(Cc2cc3ccccc3o2)C(=O)Cc2ccc(F)cc2)c2cc(OCCCO)ccc2N1C(=O)c1ccc(-c2ccccc2)cc1 (stereo not given in full)	-0.271	-0.168	0.512	-1.05 (inactive)	-0.251	-0.708	-0.162	-0.346	0.0578	1.18	-0.524	0.591	-0.159	-0.302	1.14	-0.154	0.0141	0.389	-0.467	0.208
COC(=O)Cn1c(C(=O)N2CCCC2)cc2c1C[C@H]1CN(C(=O)c3ccccc3)[C@@](Cc3ccccc3)(C(=O)OC)[C@@H]21	0.473	0.789	1.09	0.309 (inactive)	0.0175	-0.838	-0.282	0.105	-0.837	0.632	0.225	-1.02	-0.0875	0.79	0.589	-0.006	0.0639	-0.374	0.261	0.236
CO[C@H]1COC(=O)CC=C[C@@H](C)COC(=O)[C@@H](C)NC(=O)CC=C[C@@H]1C	1.35	-0.954	-1.84	-2.81 (inactive)	0.567	0.967	1.39	1.45	2.01	-0.529	-0.291	0.325	1.6	-3.42	-3.57	-0.307	0.238	-0.139	-0.229	-0.706
C=CC[C@]1(C(=O)O)N=C(c2ccc(OCCCO)cc2)O[C@H]1c1ccccc1N=[N+]=[N-]	1.75	0.623	1.05	-0.627 (inactive)	-0.103	-0.335	-0.18	-0.214	-0.651	1.43	-0.914	1.65	-0.753	1.74	0.768	0.055	-0.0243	-0.0069	1.45	0.0298
O=C1OCCC/C=C\[C@H]2OC34C=CCN(CCN5CCOCC5)C(=O)[C@H]3N(CCCCCO)C(=O)[C@@H]4C12 (stereo not given in full)	1.52	-0.413	-0.0252	-0.755 (inactive)	-0.81	-0.188	-1.33	-0.762	-0.333	0.966	-0.827	-0.953	-1.37	-0.725	-1.26	-0.226	-0.147	-0.356	-0.849	-0.918
Cc1ccc(S(=O)(=O)N2[C@@H](c3ccccc3)C(C(=O)O)=CC[C@H]2c2ccccc2)cc1	0.0714	0.153	0.431	-0.258 (inactive)	0.476	-0.0481	0.197	0.169	-0.454	0.512	0.433	0.498	-0.363	0.526	0.355	0.0317	-0.0709	0.109	-0.701	0.317

Source: PubChem BioAssay
